Experimental data reported in the supplement of paper PMC12632987.
Whole data set: some 4,500 sequences, median “median log2 fold change of GCK-ALFA target abundance (FLAG IP / Myc IP barcode read proportion)” near 0.078, cut for the lowest 2% near -0.6. Shown is part of a subset that was picked to be rich in the lowest values.

B1: GBRAP_117_2594 (protein)
chain: SATLEEVRKRVEELVERIRKALEEMKTLSEEERKRLREELLEEATKEVKEMLKLTDAETVEEFFAEALADLSPEERVEAYIIFEEALADAEDELKEEEEA
B2: GBRAP_128_3594 (protein)
chain: SVEEVRAYVREALAAMKEADAETRREIADALMERLLTLSDEEQRAAFETIEELLPELSAEDLDILADALREHRPRFSPEGANLAADVEVEALNEREELEE
B3: GBRAP_80_6786 (protein)
chain: MEEEIEKLIEEIEKKNPEVAKIIKEIVELLKEIGVPLEIIKEIVEVFLDALSLPKETQLKIAKEVLEEAKELSEYKDEFSPEDIGRMVLAEALTLVELAK
B4: GBRAP_83_6928 (protein)
chain: KEKIVVAANDDNIDEAFEAAIDLQKNEGYEVDVEVIITKEGFPKLKKAFEKMAKAGWNGTLDILAVGATKEEVEKLKAELEAIAKKYGVNVKINVTQVEP
B5: GBRAP_160_4685 (protein)
chain: SEKVEEAEEFLEEEFAEVVELFDEVTREELAAFVRVAFGEIILELEELGLLTDEVAEVIDEEEERIVDAILNDPNITKEEFAALLEEAAEEIVEELEEEA
B6: GBRAP_184_5239 (protein)
chain: MVLERTIKAENEEELREKMKEVMEEAEKKGAKVRLLIEVEKLTREKAETLAEMIKEMAAKGLLELVGVVSSEPISEEIVDLLVEAADEAGVKLVIAEPEI
B7: GBRAP_52_6331 (protein)
chain: SHEEVEKMAEELYKAIVAGKEEEAKKLAEEMVETLSSEEILEAARIVAERVAKEGDEVKVRAAEVFEYLAELVEEKRGDERTAAEILGIYATTLYAAEQA
B8: GBRAP_11_2762 (protein)
chain: MKEKYERLAELAERAAELVDRLLAEGVDDAELLAELERLLRELREETKKIGDKALEKDVEIAEELFRALQADPANAEAYARELRAQLRVLAGQYLLLAEE

target: GABARAP, O95166; assay: median log2 fold change of GCK-ALFA target abundance (FLAG IP / Myc IP barcode read proportion) (log2 ratio); each designed protein is fused to an ALFA-tag nanobody in HEK293 cells to bring the named protein to FLAG-tagged glucokinase (GCK); Myc marks an untargeted standard; higher = target protein stabilised (more abundant); conditions: target protein: 3xFLAG-MCP-GCK-ALFA reporter; HEK293 landing pad (RPLP)
Outline: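 HEK293 landing-pad cells received a recombined binder library fused to the ALFA nanobody and were induced with 2 μg mL^−1 doxycycline, then transfected with a plasmid encoding a FLAG-tagged target and a Myc-tagged standard. Lysates were collected after 48 h for anti-FLAG and anti-Myc immunoprecipitation, and the circular RNA barcodes were reverse transcribed, amplified and sequenced. Target abundance for each binder is the median log2 ratio of FLAG to Myc barcode read proportions. Barcodes had to reach a proportion of at least 10^−7 in both replicates, each binder needed at least 3 barcodes per replicate, a pseudocount of 10^−6 was applied, and the two replicates were pooled.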

GABARAP, O95166, sequence (O95166 whole entry, the tested form may be a part): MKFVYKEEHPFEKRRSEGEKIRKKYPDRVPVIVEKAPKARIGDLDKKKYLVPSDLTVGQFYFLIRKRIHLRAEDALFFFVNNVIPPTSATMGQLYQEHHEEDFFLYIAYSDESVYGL

Going from B1 to B2, the “median log2 fold change” value falls from 0.152 to -0.0656.

B3 and B4 are within 0.2 log units of each other in “median log2 fold change” value: -0.00858 for the first, 0.0213 for the second.

First: B5
Second: B6
The “median log2 fold change” value of the first is lower: -0.679 for the first, 0.163 for the second.

B7 and B8 are within 0.2 log units of each other in “median log2 fold change” value: 0.372 for the first, 0.183 for the second.
